This is part of a sample that, as a whole, favours compounds with a hit. Of some 83,000 tested, about 20% had one in any assay.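 Testing used 96-well plates and a 48-hour single-concentration exposure. Example: -40 means 40% of the starting cells died.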 Active and inactive are the calls of the source. Rule for the calls: active = growth percent below 10; inactive = the rest.
Test system: TK-10 renal
Test: NCI-60 one-dose screen, 48 h (100 = growth as untreated, 0 = no growth, -100 = all killed)
Conditions: 10 µM unless noted

| SMILES | growth |
| --- | --- |
| CCC(C)CC(C)C(=O)c1c(O)ccn(O)c1=O (stereo unspecified) | 83.7% (inactive) |
| COc1ccc2nc(NC(=O)c3cc(-c4ccc(F)cc4)n4nc(-c5ccccc5)cc4n3)sc2c1 | 134% (inactive) |
| COc1cccc2c1O/C(=C\c1c([N+](=O)[O-])ncn1C)C2=O | 109% (inactive) |
| O=C(Nc1ccncc1)C(=O)c1cn(S(=O)(=O)c2cccc(F)c2)c2ccccc12 | 84.1% (inactive) |
| COc1ccc(-c2cn(-c3ccccc3)c(-c3ccccc3)n2)cc1OC | 99.4% (inactive) |
| Clc1ccc2nc(Cl)c3ccccc3c2c1 | 9.12% (active) |
| Nc1ccc(C2=NN(c3ccccc3)C(c3ccc(Cl)cc3)C2)cc1 (stereo unspecified) | 74.2% (inactive) |
| CSc1nnc(C2=CC(=O)c3ccccc3C2=O)n1-c1ccccc1 | 121% (inactive) |
| CCN(CC)c1ccc(CN(CC(=O)c2ccc(Cl)c(Cl)c2)Cc2ccccc2)cc1 | 117% (inactive) |
| C/C(=C\CCc1ccsc1)CC/C=C(\C)CCCN1CCC(CO)CC1 | 22.6% (inactive) |
| O=C(Nc1cccc(C(F)(F)F)c1)Nc1ccc(OCc2nnc(-c3ccc(Cl)cc3)o2)c(F)c1 | 81.3% (inactive) |
| CCOc1cc(-c2ccc[nH]2)[nH]c1/C=C1\N=C(C)C(C(=O)OC)=C1C | -85.8% (active) |
| O=C1/C(=C/c2ccc([N+](=O)[O-])s2)Oc2ccc(Br)cc21 | -25.3% (active) |
| COc1ccc(Nc2nccc(N3CCN(c4c5ccc(Cl)cc5nc5ccc(OC)cc45)CC3)n2)cc1 | 59.2% (inactive) |
| Cc1cc(NCCCNc2ccnc3cc(Cl)ccc23)nc(N2CCN(C)CC2)n1 | 133% (inactive) |
| O=C(Nc1ccc(OCc2nnc(-c3ccccc3)o2)c(F)c1)Nc1ccc(Cl)c(C(F)(F)F)c1 | 33.7% (inactive) |
| c1cnc2n[nH]c(Nc3ncnc4c3sc3ncccc34)c2c1 | 103% (inactive) |
| COc1cc(/C=C2\CCC/C(=C\c3ccc(OCC4CO4)c(OC)c3)C2=O)ccc1OCC1CO1 (stereo unspecified) | 58.5% (inactive) |
| COc1cc(/C=C2\COc3ccc(O)c(O)c3C2=O)cc(OC)c1 | 16.3% (inactive) |

| SMILES | growth |
| --- | --- |
| O=C1/C(=C/c2ccc([N+](=O)[O-])o2)Oc2ccc(Cl)cc21 | -59.8% (active) |
| O=[N+]([O-])c1cnc(Sc2ccncn2)c([N+](=O)[O-])c1 | -37.8% (active) |
| O=C(O)c1ccc(NC(=O)c2ccc(Nc3ccnc(C(F)(F)F)c3)cc2)cc1 | 105% (inactive) |
| Cc1ccc2c(c1)O/C(=C\c1ccc([N+](=O)[O-])o1)C2=O | -32.7% (active) |
| O=C1/C(=C/c2ccc([N+](=O)[O-])o2)Oc2ccc(Br)cc21 | -28.5% (active) |
| O=C(Nc1ccc(Cl)cc1)c1cc2c(cc1O)[nH]c1ccccc12 | 4.83% (active) |
| Cc1cc2c(cc1C)Nc1sc(NC(=O)CN3CCN(C)CC3)nc1C(=O)N2 | 99.9% (inactive) |
| COc1ccc2nc3cc(Cl)ccc3c(N3CCN(c4ccnc(Nc5ccc(F)cc5)n4)CC3)c2c1 | 66.1% (inactive) |
| COc1cc(C2CC(c3ccc(C)cc3)=NN2C(C)=O)ccc1Oc1ccnc2cc(Cl)ccc12 (stereo unspecified) | 11.1% (inactive) |
| O=C(/C=C/c1cccnc1)NCCCCC1CCCN(C(=O)c2ccccc2)C1 (stereo unspecified) | 103% (inactive) |
| CCOC(=O)c1c(NC(=O)C2CCCCC2C(=O)O)sc2c1CCCC2 (stereo unspecified) | 113% (inactive) |
| Cc1ccc(C=C2C(Cl)=C(Cl)C(Cl)=C2Cl)cc1 | -44.6% (active) |
| O=C(/C(=N/O)S(=O)(=O)c1ccccc1)c1cccs1 | 89.5% (inactive) |
| CCOc1nc(-c2ccccc2)cc2c(O)c(C(=O)n3nc(C)cc3C)[nH]c(=O)c12 | 108% (inactive) |
| COc1ccc(OC)c(NC(=O)c2cc3oc4ccccc4c3cc2O)c1 | 135% (inactive) |
| CN(C)c1ccc(/C=C(\C#N)c2nc3ccccc3c(=O)[nH]2)cc1 | 101% (inactive) |
| Nc1nc(SCc2ccccc2Cl)c(-c2ccccc2)c(SCc2ccccc2Cl)n1 | 97.7% (inactive) |
| C/C(=C\CCc1ccsc1)CC/C=C(\C)CCCN1CCN(CCO)CC1 | 40% (inactive) |
| CCN1C(=O)c2ccc3c4c(ccc(c24)C1=O)C(=O)N(CCCNCc1ccccc1OC)C3=O | -28.3% (active) |

Test system: ACHN renal
Test: as above
Conditions: 10 µM unless noted

| SMILES | growth |
| --- | --- |
| CCC(C)CC(C)C(=O)c1c(O)ccn(O)c1=O (stereo unspecified) | 16.6% (inactive) |
| COc1ccc2nc(NC(=O)c3cc(-c4ccc(F)cc4)n4nc(-c5ccccc5)cc4n3)sc2c1 | 67.5% (inactive) |
| COc1cccc2c1O/C(=C\c1c([N+](=O)[O-])ncn1C)C2=O | 89% (inactive) |
| O=C(Nc1ccncc1)C(=O)c1cn(S(=O)(=O)c2cccc(F)c2)c2ccccc12 | 55.9% (inactive) |
| COc1ccc(-c2cn(-c3ccccc3)c(-c3ccccc3)n2)cc1OC | 64.4% (inactive) |
| Clc1ccc2nc(Cl)c3ccccc3c2c1 | 1.26% (active) |
| Nc1ccc(C2=NN(c3ccccc3)C(c3ccc(Cl)cc3)C2)cc1 (stereo unspecified) | 82.1% (inactive) |
| CSc1nnc(C2=CC(=O)c3ccccc3C2=O)n1-c1ccccc1 | 74.9% (inactive) |
| CCN(CC)c1ccc(CN(CC(=O)c2ccc(Cl)c(Cl)c2)Cc2ccccc2)cc1 | 107% (inactive) |
| C/C(=C\CCc1ccsc1)CC/C=C(\C)CCCN1CCC(CO)CC1 | 44% (inactive) |
| O=C(Nc1cccc(C(F)(F)F)c1)Nc1ccc(OCc2nnc(-c3ccc(Cl)cc3)o2)c(F)c1 | 51.2% (inactive) |
| CCOc1cc(-c2ccc[nH]2)[nH]c1/C=C1\N=C(C)C(C(=O)OC)=C1C | -76.8% (active) |
| O=C1/C(=C/c2ccc([N+](=O)[O-])s2)Oc2ccc(Br)cc21 | -64% (active) |
| COc1ccc(Nc2nccc(N3CCN(c4c5ccc(Cl)cc5nc5ccc(OC)cc45)CC3)n2)cc1 | 57.8% (inactive) |
| Cc1cc(NCCCNc2ccnc3cc(Cl)ccc23)nc(N2CCN(C)CC2)n1 | 45.7% (inactive) |
| O=C(Nc1ccc(OCc2nnc(-c3ccccc3)o2)c(F)c1)Nc1ccc(Cl)c(C(F)(F)F)c1 | 9.47% (active) |
| c1cnc2n[nH]c(Nc3ncnc4c3sc3ncccc34)c2c1 | 97.8% (inactive) |
| COc1cc(/C=C2\CCC/C(=C\c3ccc(OCC4CO4)c(OC)c3)C2=O)ccc1OCC1CO1 (stereo unspecified) | 30.2% (inactive) |
| COc1cc(/C=C2\COc3ccc(O)c(O)c3C2=O)cc(OC)c1 | -85.7% (active) |

| SMILES | growth |
| --- | --- |
| O=C1/C(=C/c2ccc([N+](=O)[O-])o2)Oc2ccc(Cl)cc21 | -61% (active) |
| O=[N+]([O-])c1cnc(Sc2ccncn2)c([N+](=O)[O-])c1 | -29.6% (active) |
| O=C(O)c1ccc(NC(=O)c2ccc(Nc3ccnc(C(F)(F)F)c3)cc2)cc1 | 98.9% (inactive) |
| Cc1ccc2c(c1)O/C(=C\c1ccc([N+](=O)[O-])o1)C2=O | 1.36% (active) |
| O=C1/C(=C/c2ccc([N+](=O)[O-])o2)Oc2ccc(Br)cc21 | 1.25% (active) |
| O=C(Nc1ccc(Cl)cc1)c1cc2c(cc1O)[nH]c1ccccc12 | 22.2% (inactive) |
| Cc1cc2c(cc1C)Nc1sc(NC(=O)CN3CCN(C)CC3)nc1C(=O)N2 | 111% (inactive) |
| COc1ccc2nc3cc(Cl)ccc3c(N3CCN(c4ccnc(Nc5ccc(F)cc5)n4)CC3)c2c1 | 62.5% (inactive) |
| COc1cc(C2CC(c3ccc(C)cc3)=NN2C(C)=O)ccc1Oc1ccnc2cc(Cl)ccc12 (stereo unspecified) | 32.2% (inactive) |
| O=C(/C=C/c1cccnc1)NCCCCC1CCCN(C(=O)c2ccccc2)C1 (stereo unspecified) | 73.7% (inactive) |
| CCOC(=O)c1c(NC(=O)C2CCCCC2C(=O)O)sc2c1CCCC2 (stereo unspecified) | 98.2% (inactive) |
| Cc1ccc(C=C2C(Cl)=C(Cl)C(Cl)=C2Cl)cc1 | -54.8% (active) |
| O=C(/C(=N/O)S(=O)(=O)c1ccccc1)c1cccs1 | 112% (inactive) |
| CCOc1nc(-c2ccccc2)cc2c(O)c(C(=O)n3nc(C)cc3C)[nH]c(=O)c12 | 100% (inactive) |
| COc1ccc(OC)c(NC(=O)c2cc3oc4ccccc4c3cc2O)c1 | 98.7% (inactive) |
| CN(C)c1ccc(/C=C(\C#N)c2nc3ccccc3c(=O)[nH]2)cc1 | 96.1% (inactive) |
| Nc1nc(SCc2ccccc2Cl)c(-c2ccccc2)c(SCc2ccccc2Cl)n1 | 91.4% (inactive) |
| C/C(=C\CCc1ccsc1)CC/C=C(\C)CCCN1CCN(CCO)CC1 | 50.6% (inactive) |
| CCN1C(=O)c2ccc3c4c(ccc(c24)C1=O)C(=O)N(CCCNCc1ccccc1OC)C3=O | -67.1% (active) |
